Experimental data as given in PubChem BioAssay.
For part of these data: Results with a measured potency or affinity are listed apart. Calls of active or inactive are those of the source.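 How the source made its calls, unless noted: active means calcium signal cut by more than 3 SD below the full-agonist control yet still positive, in both repeats and the earlier primary screen; inactive means the rest.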

Experiments:
[1] = test system: TRPC4 beta (transient receptor potential cation channel C4), mouse; experiment: activators of mouse TRPC4 channel, confirmation, cell-based, Fluo4 calcium, HEK293 TRPC4beta/mu-opioid, duplicates, 10 µM (AID 2426;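 active means fluorescence ratio normalized to control raised more than 50% in primary screen plus both repeat runs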); conditions: Fluo4 calcium fluorescence, at 10 µM; stronger effect = higher value
[2] = test system: transient receptor potential cation channel C4 beta (TRPC4), mouse; experiment: activators of mouse TRPC4 channel, confirmation, cell-based, second round, Fluo4, HEK293 TRPC4beta/mu-opioid, 1 µM (AID 2461;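 active means primary screen active and over 50% activation in each of two duplicate runs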); conditions: Fluo4 calcium fluorescence, at 1 µM; stronger effect = higher value
[3] = test system: TRPC4 (transient receptor potential cation channel C4 beta), mouse; experiment: positive allosteric modulators of mouse TRPC4, confirmation, cell-based, second round, Fluo-4, HEK293 TRPC4beta/mu-opioid, 1 µM (AID 2554;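 active means primary screen hit whose fluorescence ratio, in both repeats, exceeds the weak agonist control mean by 3 SD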); conditions: DAMGO EC20, Fluo-4 calcium flux, at 1 µM; stronger effect = higher value
[4] = test system: TRPC4 beta (transient receptor potential cation channel C4), mouse; experiment: positive allosteric modulators of mouse TRPC4, confirmation, cell-based, Fluo-4, HEK293 TRPC4beta/mu-opioid (AID 2555;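 active means primary screen hit whose calcium fluorescence ratio, in both repeats, exceeds the weak agonist control mean by 3 SD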); conditions: DAMGO EC20, Fluo-4 calcium flux, at 10 µM; stronger effect = higher value
[5] = molecular target: Short transient receptor potential channel 4 (Mus musculus) (UniProt Q9QUQ5); experiment: inhibitors of mouse TRPC4 channel, confirmation, cell-based, Fluo4, HEK293 TRPC4beta/mu-opioid (AID 2636); conditions: DAMGO, Fluo4 calcium flux, at 10 µM; stronger effect = higher value
[6] = molecular target: Short transient receptor potential channel 4 (Mus musculus) (UniProt Q9QUQ5); experiment: inhibitors of mouse TRPC4 channel, confirmation, cell-based, second round, Fluo4, HEK293 TRPC4beta/mu-opioid, 1 µM (AID 2637;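 active means calcium signal ratio cut to more than 3 SD under the fully stimulated control mean yet still positive, in both repeats and the primary screen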); conditions: Fluo4 calcium flux, DAMGO, at 1 µM; stronger effect = higher value
[7] = molecular target: Short transient receptor potential channel 4 (Mus musculus) (UniProt Q9QUQ5); experiment: mouse TRPC4 channel activators, dose response, cell-based, HEK293 TRPC4/mu-opioid, Fluo-4 calcium (AID 434937;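 active means primary screen activator hit with a dose response curve and TRPC4 channel activation at any tested dose; inactive means no activation, no dose response, or not a primary hit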)
[8] = molecular target: Short transient receptor potential channel 4 (Mus musculus) (UniProt Q9QUQ5); experiment: TRPC4 positive allosteric modulators, dose response, cell-based, HEK293 TRPC4/mu-opioid, Fluo-4 calcium, EC20 DAMGO (AID 434941;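 active means earlier screen potentiator hit that boosts the TRPC4 ion channel at some dose, with a dose response; inactive means no potentiation, no dose response, or not a prior hit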;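 further: calcium entry triggered by an EC20 dose of DAMGO at the co-expressed mu-opioid receptor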)
[9] = molecular target: Short transient receptor potential channel 4 (Mus musculus) (UniProt Q9QUQ5); experiment: mouse TRPC4 channel inhibitors, dose response, cell-based, HEK293 TRPC4/mu-opioid, Fluo-4 calcium (AID 434942;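 active means primary screen inhibitor hit that blocks the TRPC4 channel at some tested dose, yielding a dose curve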)
[10] = molecular target: Short transient receptor potential channel 6 (Mus musculus) (UniProt Q61143); experiment: inhibition of mouse TRPC6 channel, confirmation, selectivity assay for TRPC4 inhibitor project, cell-based, HEK293, membrane potential dye, duplicate (AID 434948;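 active means active in primary screen and both duplicates, each dropping signal beyond three positive-control SD with fluorescence still positive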); conditions: HEK293 TRPC6, membrane potential dye fluorescence, at 10 µM, stimulated with maximal-effect acetylcholine; stronger effect = higher value
[11] = molecular target: Short transient receptor potential channel 6 (Mus musculus) (UniProt Q61143); experiment: activation of mouse TRPC6 channel, confirmation, selectivity assay for TRPC4 activator project, cell-based, HEK293, membrane potential dye, duplicate (AID 434950;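 active means membrane potential signal rise above negative control mean plus 3 SD in both duplicates, also active in the earlier TRPC4 screen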); conditions: HEK293 TRPC6, membrane potential fluorescence, at 10 µM; stronger effect = higher value
[12] = molecular target: Short transient receptor potential channel 6 (Mus musculus) (UniProt Q61143); experiment: TRPC6 potentiation by TRPC4 potentiator hits, confirmation, selectivity assay for TRPC4 potentiator project, HEK293 cells, membrane potential dye, duplicate (AID 434952;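 active means compound raising the membrane signal above positive-control mean plus 3 SD in both repeats, and a primary screen hit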); conditions: HEK293 TRPC6, membrane potential dye fluorescence, at 10 µM, maximal acetylcholine added after compound; stronger effect = higher value
[13] = molecular target: Short transient receptor potential channel 4 (Mus musculus) (UniProt Q9QUQ5); experiment: calcium flux activators in TRPC4/5HT1a cells, counter-screen for TRPC4 activator project, cell-based, second counter screen, HEK293 TRPC4/5HT1a, Fluo-4 (AID 434977;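 active means calcium signal rise above buffer-control mean plus 5 SD in both duplicates, and also a hit in the primary screen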); conditions: Fluo-4 calcium flux, at 10 µM; stronger effect = higher value
[14] = calcium flux inhibitors in TRPC4/5HT1a cells, confirmation, counter-screen for TRPC4 inhibitor project, cell-based, second counter screen, HEK293 TRPC4/5HT1a, Fluo-4 (AID 434978;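 active means primary screen active whose calcium signal fell more than 3 SD beyond the full-serotonin control mean in both duplicate plates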;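 on outcome: serotonin given first at submaximal then at maximal dose after compound preincubation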); conditions: Fluo-4 calcium flux, at 10 µM, serotonin added to trigger calcium flux; stronger effect = higher value
[15] = test system: TRPC4 (mouse), co-expressed with 5HT1a in HEK293; experiment: calcium flux potentiators in TRPC4/5HT1a cells, confirmation, counter-screen for TRPC4 potentiator project, cell-based, second counter screen, HEK293 TRPC4/5HT1a, Fluo-4 (AID 434979;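 active means signal rise over 3 SD above mean of control wells given weak agonist, in both repeats and first screen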); conditions: Fluo-4 calcium flux, at 10 µM, serotonin added at its EC20 dose; stronger effect = higher value
[16] = calcium flux activation in mu-opioid HEK293 cells, confirmation, counter-screen for TRPC4 activator project, cell-based, HEK293 mu-opioid receptor line (AID 449723;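 active means hit in primary screen, with calcium signal over 5 SD above buffer well mean in both duplicates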;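 further: counter screen cells carry the mu-opioid receptor alone and lack TRPC4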); conditions: Fluo-4 calcium fluorescence, at 10 µM; stronger effect = higher value
[17] = calcium flux enhancement in mu-opioid HEK293 cells, confirmation, counter-screen for TRPC4 allosteric potentiator project, cell-based, HEK293 mu-opioid receptor line (AID 449724;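 active means calcium signal rise more than 3 SD above the low-dose agonist control mean, in both duplicate plates and the primary screen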); conditions: Fluo-4 calcium flux, at 10 µM, compound added before EC20 DAMGO stimulus; stronger effect = higher value

Chain of Short transient receptor potential channel 4 (Mus musculus) (Q9QUQ5 whole entry, looked up): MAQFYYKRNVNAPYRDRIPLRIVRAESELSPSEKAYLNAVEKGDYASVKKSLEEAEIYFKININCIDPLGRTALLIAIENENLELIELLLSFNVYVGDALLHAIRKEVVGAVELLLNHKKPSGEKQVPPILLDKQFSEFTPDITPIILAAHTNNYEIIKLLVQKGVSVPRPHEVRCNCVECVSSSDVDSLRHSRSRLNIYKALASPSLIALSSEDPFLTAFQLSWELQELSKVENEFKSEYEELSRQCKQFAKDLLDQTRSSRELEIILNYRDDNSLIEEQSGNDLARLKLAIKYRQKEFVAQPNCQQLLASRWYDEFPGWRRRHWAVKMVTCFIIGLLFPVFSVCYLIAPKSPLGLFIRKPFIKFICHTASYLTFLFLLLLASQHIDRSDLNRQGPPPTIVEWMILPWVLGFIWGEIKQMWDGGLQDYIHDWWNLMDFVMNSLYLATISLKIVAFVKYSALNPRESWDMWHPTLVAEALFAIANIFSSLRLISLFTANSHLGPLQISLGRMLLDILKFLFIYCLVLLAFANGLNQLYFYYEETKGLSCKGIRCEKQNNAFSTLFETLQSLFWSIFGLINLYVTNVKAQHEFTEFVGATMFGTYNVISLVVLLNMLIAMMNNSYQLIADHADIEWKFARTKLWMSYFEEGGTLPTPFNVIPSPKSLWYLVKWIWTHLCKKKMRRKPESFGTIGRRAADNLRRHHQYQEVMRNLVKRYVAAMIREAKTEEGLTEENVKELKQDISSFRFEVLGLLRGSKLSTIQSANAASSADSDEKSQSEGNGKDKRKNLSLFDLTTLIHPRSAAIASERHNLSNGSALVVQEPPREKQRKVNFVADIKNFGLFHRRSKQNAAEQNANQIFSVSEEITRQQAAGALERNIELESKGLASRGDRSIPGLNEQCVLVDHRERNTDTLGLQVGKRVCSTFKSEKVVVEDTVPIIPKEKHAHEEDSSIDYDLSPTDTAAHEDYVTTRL
Chain of Short transient receptor potential channel 6 (Mus musculus) (Q61143 whole entry, looked up): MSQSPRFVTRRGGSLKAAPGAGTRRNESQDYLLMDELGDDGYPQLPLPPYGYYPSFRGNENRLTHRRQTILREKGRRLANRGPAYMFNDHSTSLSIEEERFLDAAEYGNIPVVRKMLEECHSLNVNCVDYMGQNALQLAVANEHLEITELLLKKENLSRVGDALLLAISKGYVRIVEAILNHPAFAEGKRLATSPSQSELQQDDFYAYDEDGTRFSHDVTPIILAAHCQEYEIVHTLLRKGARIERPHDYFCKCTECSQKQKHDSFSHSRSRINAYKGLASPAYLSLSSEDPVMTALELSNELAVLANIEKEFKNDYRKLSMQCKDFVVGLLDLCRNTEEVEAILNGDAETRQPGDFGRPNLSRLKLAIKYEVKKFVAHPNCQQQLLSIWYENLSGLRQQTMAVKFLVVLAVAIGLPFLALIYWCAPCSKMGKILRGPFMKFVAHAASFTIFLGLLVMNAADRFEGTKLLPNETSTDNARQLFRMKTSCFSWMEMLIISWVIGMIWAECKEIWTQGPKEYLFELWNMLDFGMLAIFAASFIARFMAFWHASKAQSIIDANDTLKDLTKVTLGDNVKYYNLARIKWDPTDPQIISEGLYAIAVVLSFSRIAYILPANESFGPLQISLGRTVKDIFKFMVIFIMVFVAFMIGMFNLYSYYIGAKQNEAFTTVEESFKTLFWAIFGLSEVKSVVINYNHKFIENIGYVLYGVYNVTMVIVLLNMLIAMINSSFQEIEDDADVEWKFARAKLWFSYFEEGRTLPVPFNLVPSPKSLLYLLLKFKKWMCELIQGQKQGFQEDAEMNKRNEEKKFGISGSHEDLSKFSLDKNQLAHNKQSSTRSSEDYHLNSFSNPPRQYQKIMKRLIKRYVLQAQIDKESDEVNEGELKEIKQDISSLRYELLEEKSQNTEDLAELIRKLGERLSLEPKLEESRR

Cc1ccc(C(=O)OCCN2CCN(c3ncc(C(F)(F)F)cc3Cl)CC2)cc1
inactive: outcome [1] | outcome [2] | outcome [3] | outcome [5] | outcome [6] | outcome [7] | outcome [8] | outcome [9] | outcome [10] | outcome [11] | outcome [12] | outcome [13] | outcome [14] | outcome [16] | outcome [17]
active: potentiation [4] 9% | potentiation [15] 14.3%

COc1ccc(OCC(=O)NC2CCCN(Cc3ccc(Cl)cc3)C2)cc1 (stereo not given)
active: potentiation [3] 26% | potentiation [15] 15.2%
inactive: outcome [1] | outcome [2] | outcome [4] | outcome [5] | outcome [6] | outcome [7] | outcome [8] | outcome [9] | outcome [10] | outcome [11] | outcome [12] | outcome [13] | outcome [14] | outcome [16] | outcome [17]

CN(C)CCCOC(=O)c1ccc(Cl)cc1Cl
active: potentiation [3] 16% | potentiation [4] 8% | potentiation [15] 18.3%
inactive: outcome [1] | outcome [2] | outcome [5] | outcome [6] | outcome [7] | outcome [8] | outcome [9] | outcome [10] | outcome [11] | outcome [12] | outcome [13] | outcome [14] | outcome [16] | outcome [17]

CSc1ncccc1C(=O)OCC(=O)N(CC(C)C)c1c(N)n(Cc2ccccc2)c(=O)[nH]c1=O
inactive: outcome [1] | outcome [2] | outcome [3] | outcome [4] | outcome [5] | outcome [6] | outcome [7] | outcome [8] | outcome [9] | outcome [10] | outcome [11] | outcome [12] | outcome [13] | outcome [14] | outcome [15] | outcome [16] | outcome [17]

Cc1ccc(NS(=O)(=O)c2cc(N)ccc2Cl)c(C)c1
inactive: outcome [1] | outcome [2] | outcome [3] | outcome [4] | outcome [5] | outcome [6] | outcome [7] | outcome [8] | outcome [9] | outcome [10] | outcome [11] | outcome [12] | outcome [13] | outcome [14] | outcome [15] | outcome [16] | outcome [17]

CCSc1ccccc1C(=O)NCCc1ccccc1
inactive: outcome [1] | outcome [2] | outcome [3] | outcome [4] | outcome [5] | outcome [6] | outcome [7] | outcome [8] | outcome [9] | outcome [10] | outcome [11] | outcome [12] | outcome [13] | outcome [14] | outcome [15] | outcome [16] | outcome [17]

Cc1ccc(S(=O)(=O)NC(C(=O)Oc2cc3oc(=O)cc(C)c3cc2Cl)C(C)C)cc1 (stereo not given)
inactive: outcome [1] | outcome [2] | outcome [3] | outcome [4] | outcome [5] | outcome [6] | outcome [7] | outcome [8] | outcome [9] | outcome [10] | outcome [11] | outcome [12] | outcome [13] | outcome [14] | outcome [15] | outcome [16] | outcome [17]

Cc1cc(NC(=O)C(C)SCC(=O)N(Cc2ccccc2)c2ccccc2)no1 (stereo not given)
inactive: outcome [1] | outcome [2] | outcome [3] | outcome [4] | outcome [6] | outcome [7] | outcome [8] | outcome [9] | outcome [10] | outcome [11] | outcome [12] | outcome [13] | outcome [15] | outcome [16] | outcome [17]
active: inhibition [5] 90% | inhibition [14] 25.3%

CCOC(=O)c1sc2c(c1C)c(=O)n(CCO)c(=O)n2Cc1ccccc1
inactive: outcome [1] | outcome [2] | outcome [3] | outcome [4] | outcome [5] | outcome [6] | outcome [7] | outcome [8] | outcome [9] | outcome [10] | outcome [11] | outcome [12] | outcome [13] | outcome [14] | outcome [15] | outcome [16] | outcome [17]

Cc1cc(Nc2ccc3c(c2)OCCO3)c2cccc(C)c2n1
inactive: outcome [1] | outcome [2] | outcome [3] | outcome [4] | outcome [5] | outcome [6] | outcome [7] | outcome [8] | outcome [9] | outcome [10] | outcome [11] | outcome [12] | outcome [13] | outcome [14] | outcome [15] | outcome [16] | outcome [17]

c1ccc2c3c([nH]c2c1)CCNC3
inactive: outcome [1] | outcome [2] | outcome [3] | outcome [4] | outcome [5] | outcome [6] | outcome [7] | outcome [8] | outcome [9] | outcome [10] | outcome [11] | outcome [12] | outcome [13] | outcome [14] | outcome [15] | outcome [16] | outcome [17]

CC1CCN(CCc2nc3cc(NS(=O)(=O)c4ccc(F)cc4)ccc3n2C)CC1
active: potentiation [15] 7.72%
inactive: outcome [1] | outcome [2] | outcome [3] | outcome [4] | outcome [5] | outcome [6] | outcome [7] | outcome [8] | outcome [9] | outcome [10] | outcome [11] | outcome [12] | outcome [13] | outcome [14] | outcome [16] | outcome [17]

CC(=NCCN1CCN(C(C)=C2C(=O)c3ccccc3C2=O)CC1)C1=C(O)CC(C)(C)CC1=O
inactive: outcome [1] | outcome [2] | outcome [3] | outcome [4] | outcome [5] | outcome [6] | outcome [7] | outcome [8] | outcome [9] | outcome [10] | outcome [11] | outcome [12] | outcome [13] | outcome [14] | outcome [15] | outcome [16] | outcome [17]

Cc1ccnc(NC(=O)COC(=O)C23CC4CC(CC(C4)C2)C3)n1
inactive: outcome [1] | outcome [2] | outcome [3] | outcome [5] | outcome [6] | outcome [7] | outcome [8] | outcome [9] | outcome [10] | outcome [11] | outcome [12] | outcome [13] | outcome [14] | outcome [16] | outcome [17]
active: potentiation [4] 128% | potentiation [15] 104%

CN(C)CCCCOc1cccc(Br)c1
inactive: outcome [1] | outcome [2] | outcome [3] | outcome [4] | outcome [5] | outcome [6] | outcome [7] | outcome [8] | outcome [9] | outcome [10] | outcome [11] | outcome [12] | outcome [13] | outcome [14] | outcome [16] | outcome [17]
active: potentiation [15] 20%
